# Experimental data reported in PubChem BioAssay (NCATS).
# Where “and” joins values, the source holds several entries; their conditions need not be identical. Equal values may be shown once. Results filed as inconclusive are left out. A call without a number means that no potency is given here. Unmarked numbers belong to inactive results. Calls of active or inactive are those of the source. The call rests on the fitted dose curve; in most records, active means well fitted curve in the direction sought with a large enough effect; inconclusive means small, poorly fitted or top-dose-only effect, or another doubt; inactive means no such curve, though single readings can be large; an effect the other way counts as inactive or inconclusive.
# What was measured:
# HEK293 = assay: Cytotoxic Profiling of Annotated Libraries Using Quantitative High-Throughput Screening (AID 1296008); conditions: Five cell lines viability, CellTiter-Glo ATP luminescence, 48-72 h; max response: stronger effect = lower value; further: nearly all actives have a fitted effect of over 60% in size; further: potency means the concentration at half of the fitted maximal effect
# Outline: (§1)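 Cytotoxicity was measured as CellTiter-Glo ATP luminescence, read after 10 min at room temperature. Compound treatment of the cells lasted 48 or 72 hr at 37 degrees Celsius in a qHTS format.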
# HaCat [1] = assay: as above; conditions: Five cell lines viability, CellTiter-Glo ATP luminescence, 48-72 h; max response: stronger effect = lower value
# Outline: as §1
# MCC-13 = assay: qHTS assay to identify novel small-molecules to repurpose for Merkel cell carcinoma treatment (AID 1296009); conditions: MCC and control cell lines, CellTiter-Glo viability, 72 h; series mostly up to 46 µM; further: nearly all actives have a fitted effect of over 60% in size; further: potency means the concentration at half of the fitted maximal effect
# Outline: (§2)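 Cell viability, measured as CellTiter-Glo luminescence, was normalized between DMSO and no-cell wells. The cells had been exposed to 8- or 11-point compound dilutions for 72 hr at 37 degree celsius.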
# MCC-26 = assay: as above; conditions: MCC and control cell lines, CellTiter-Glo viability, 72 h; series mostly up to 46 µM
# Outline: as §2
# MKL-1 = assay: as above; conditions: MCC and control cell lines, CellTiter-Glo viability, 72 h; series mostly up to 46 µM
# Outline: as §2
# MKL-2 = assay: as above; conditions: MCC and control cell lines, CellTiter-Glo viability, 72 h; series mostly up to 46 µM
# Outline: as §2
# C33A = assay: Primary qHTS to identify gynecologic anti-cancer compounds using libraries of approved drugs and bioactive compounds (AID 1345084); conditions: Gynecologic cancer cell panel viability, ATPlite luminescence, 48 h; series mostly up to 57.5 µM; further: nearly all actives have a fitted effect of over 55% in size
# Outline: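 In this quantitative HTS, cell killing is estimated from loss of ATP-dependent luciferase light. Cells see five compound concentrations over a 48 h exposure.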
# KB-3-1 = assay: Cytotoxic Profiling of Annotated Libraries Using Quantitative High-Throughput Screening (AID 1296008); conditions: Five cell lines viability, CellTiter-Glo ATP luminescence, 48-72 h; max response: stronger effect = lower value; further: nearly all actives have a fitted effect of over 60% in size; further: potency means the concentration at half of the fitted maximal effect
# Outline: as §1
# NIH3T3 = assay: as above; conditions: Five cell lines viability, CellTiter-Glo ATP luminescence, 48-72 h; max response: stronger effect = lower value
# Outline: as §1
# WaGa = assay: qHTS assay to identify novel small-molecules to repurpose for Merkel cell carcinoma treatment (AID 1296009); conditions: MCC and control cell lines, CellTiter-Glo viability, 72 h; series mostly up to 46 µM; further: nearly all actives have a fitted effect of over 60% in size; further: potency means the concentration at half of the fitted maximal effect
# Outline: as §2
# UISO = assay: as above; conditions: MCC and control cell lines, CellTiter-Glo viability, 72 h; series mostly up to 46 µM
# Outline: as §2
# HACAT [2] = assay: as above; conditions: MCC and control cell lines, CellTiter-Glo viability, 72 h; at 44.8 µM (top of the series) unless noted
# Outline: as §2
# SC27B = assay: qHTS profiling for inhibitors of Plasmodium falciparum proliferation (AID 504749); further: nearly all actives have a fitted effect of over 60% in size; conditions: P. falciparum in erythrocytes, SYBR Green DNA, 72 h; series mostly up to 28.7 µM
# Outline: (§3)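 SYBR Green fluorescence of parasite DNA, read after lysis and overnight dark incubation, measured growth over 72 h in erythrocyte culture at 0.3% parasitemia and 2.5% hematocrit. Data normalised to DMSO and 0.29 uM artemisinin, with plate-drift correction.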
# TAB109 = assay: as above; conditions: P. falciparum in erythrocytes, SYBR Green DNA, 72 h; series mostly up to 28.7 µM
# Outline: as §3
# TAB113 = assay: as above; conditions: P. falciparum in erythrocytes, SYBR Green DNA, 72 h; series mostly up to 28.7 µM
# Outline: as §3
# TAB165 = assay: as above; conditions: P. falciparum in erythrocytes, SYBR Green DNA, 72 h; series mostly up to 28.7 µM
# Outline: as §3
# W2 = assay: as above; conditions: P. falciparum in erythrocytes, SYBR Green DNA, 72 h; series mostly up to 28.7 µM
# Outline: as §3
smiles,measurement,setting,value
CCc1cncnc1N1CCN(Cc2nc3ccc(C(F)(F)F)cc3[nH]2)CC1,Potency,HEK293,14.8 µM (active) and 13 µM (active)
same,max response,HaCat [1],-29.7%
same,Potency,MCC-13,inactive
same,Potency,MCC-26,inactive
same,Potency,MKL-1,inactive
same,Potency,MKL-2,inactive
same,Potency,C33A,inactive
CS(=O)(=O)c1cccc(CNc2nc(Nc3ccc4c(c3)CCC(=O)N4)ncc2C(F)(F)F)c1,Potency,HEK293,18.4 µM (active)
same,Potency,HaCat [1],14.6 µM (active)
same,Potency,KB-3-1,18.7 µM (active)
same,Potency,NIH3T3,8.2 µM (active)
same,Potency,MCC-13,inactive
same,Potency,MCC-26,inactive
same,Potency,MKL-2,inactive
same,Potency,WaGa,16.6 µM (active)
same,Potency,C33A,inactive
CCOc1cc(N2CCC(O)CC2)ccc1Nc1ncc2c(n1)N(C)c1ccccc1C(=O)N2C,max response,HaCat [1],2.41%
same,Potency,MKL-1,3.32 µM (active)
same,Potency,MKL-2,2.64 µM (active)
same,Potency,UISO,11.8 µM (active)
same,Potency,WaGa,3.72 µM (active)
CNC(=O)c1ccc(N2C(=S)N(c3ccc(C#N)c(C(F)(F)F)c3)C(=O)C2(C)C)cc1F,max response,HEK293,-4.81%
same,outcome,HaCat [1],inactive
same,max response,KB-3-1,8.38%
same,max response,NIH3T3,-6.26%
same,outcome,HACAT [2],inactive
same,Potency,MCC-13,inactive
same,Potency,MCC-26,inactive
same,Potency,MKL-1,inactive
same,Potency,MKL-2,inactive
same,Potency,UISO,inactive
same,Potency,WaGa,inactive
Cc1cc2c(C(C)C)c(O)c(O)c(C=O)c2c(O)c1-c1c(C)cc2c(C(C)C)c(O)c(O)c(C=O)c2c1O,Potency,HEK293,23.5 µM (active)
same,Potency,KB-3-1,9.35 µM (active)
same,Potency,MCC-13,inactive
same,Potency,MCC-26,inactive
same,Potency,MKL-1,13.3 µM (active)
same,Potency,UISO,21.1 µM (active)
same,Potency,WaGa,23.7 µM (active)
Fc1ccc(Cl)cc1-c1nc(Nc2ccncc2)c2nccnc2n1,outcome,HaCat [1],inactive
same,max response,KB-3-1,2.67%
same,max response,NIH3T3,-15.4%
same,outcome,HACAT [2],inactive
same,Potency,MCC-13,inactive
same,Potency,MCC-26,inactive
same,Potency,MKL-1,inactive
same,Potency,MKL-2,inactive
same,Potency,UISO,inactive
same,Potency,WaGa,inactive
COc1ccc2nc(S(=O)Cc3ncc(C)c(OC)c3C)[nH]c2c1 (configuration not stated),Potency,SC27B,inactive
same,Potency,TAB109,inactive
same,Potency,TAB113,inactive
same,outcome,HaCat [1],inactive
same,max response,KB-3-1,-5.29%
same,max response,NIH3T3,-7.21% and -1.13%
same,outcome,HACAT [2],inactive
same,Potency,MCC-13,inactive
same,Potency,MCC-26,inactive
same,Potency,MKL-1,inactive
same,Potency,MKL-2,inactive
same,Potency,UISO,inactive
same,Potency,WaGa,inactive
same,Potency,C33A,inactive
CC(=O)NC(C)c1ccc(Oc2ccc(OC(C)C)cc2)cc1 (configuration not stated),Potency,HEK293,14.8 µM (active)
same,max response,HaCat [1],-3.76%
same,max response,KB-3-1,7.61%
same,Potency,MCC-13,inactive
same,Potency,MCC-26,inactive
same,Potency,MKL-1,inactive
Cc1ccc(N(CC2=NCCN2)c2cccc(O)c2)cc1,Potency,SC27B,inactive
same,Potency,TAB109,inactive
same,Potency,TAB113,inactive
same,Potency,TAB165,inactive
same,Potency,W2,inactive
same,max response,HaCat [1],1.48%
same,outcome,HaCat [1],inactive
same,max response,KB-3-1,5.53% and -7.75%
same,max response,NIH3T3,-17.8% and -24.2%
same,outcome,HACAT [2],inactive
same,Potency,MCC-13,inactive
same,Potency,MCC-26,inactive
same,Potency,MKL-1,inactive
same,Potency,MKL-2,inactive
same,Potency,UISO,inactive
same,Potency,WaGa,inactive
same,Potency,C33A,inactive
N#Cc1ccc(C(c2ccc(C#N)cc2)n2cncn2)cc1,Potency,SC27B,inactive
same,Potency,TAB109,inactive
same,Potency,TAB113,inactive
same,Potency,TAB165,inactive
same,Potency,W2,inactive
same,max response,HaCat [1],2.76%
same,max response,KB-3-1,-0.837% and -6.35%
same,max response,NIH3T3,2.6%
same,Potency,MCC-13,inactive
same,Potency,MCC-26,inactive
same,Potency,MKL-2,inactive
same,Potency,UISO,inactive
same,Potency,WaGa,inactive
O=c1ncn2nc(Sc3ccc(F)cc3F)ccc2c1-c1c(Cl)cccc1Cl,Potency,HEK293,13.2 µM (active)
same,max response,HaCat [1],-4.37%
same,max response,KB-3-1,-0.339%
same,Potency,MCC-13,inactive
same,Potency,MCC-26,inactive
same,Potency,MKL-1,inactive
same,Potency,MKL-2,inactive
CCCS(=O)(=O)Nc1ccc(F)c(C(=O)c2c[nH]c3ncc(-c4ccc(Cl)cc4)cc23)c1F,max response,HEK293,-5.51%
same,max response,HaCat [1],-13.3%
same,max response,KB-3-1,4.09%
same,Potency,MCC-13,inactive
same,Potency,MCC-26,inactive
same,Potency,MKL-1,inactive
same,Potency,MKL-2,inactive
same,Potency,UISO,inactive
same,Potency,WaGa,inactive
same,Potency,C33A,inactive
NC[C@H](O)c1ccc(O)c(O)c1,Potency,SC27B,inactive
same,Potency,TAB109,inactive
same,Potency,TAB113,inactive
same,Potency,TAB165,inactive
same,Potency,W2,inactive
same,Potency,C33A,inactive
NC(=O)C1CCCc2c1[nH]c1ccc(Cl)cc21 (configuration not stated),Potency,HEK293,5.9 µM (active)
same,max response,HaCat [1],-10.7%
same,max response,KB-3-1,2.38%
same,max response,NIH3T3,-12.4%
same,Potency,MCC-13,inactive
same,Potency,MCC-26,inactive
same,Potency,MKL-1,inactive
same,Potency,MKL-2,inactive
same,Potency,UISO,inactive
same,Potency,WaGa,inactive
